Screen size: about 69,000 compounds; about 8,600 (12%) showed an effect of 50% or more. For the sample, strong results were picked, then their nearest neighbours and some compounds at random.

The test system of the test is Plasmodium berghei. As to the kind of experiment: Screen against P. berghei liver stage (PbLuc), transformed with Luciferase, at 10uM. The class given is functional, HepG2. To be noted: tested at 10 uM.
On to `O=C(C1CC1)N1CCC2(CC1)COCCN2Cc1ccc(F)cc1`, for which the INHIBITION was found to be 68.4%.
In the case of `Cc1occc1C(=O)NCC(=O)NCCOc1ccc2c(c1)CCC2`, the INHIBITION is 42.3%.
For `COc1cc(C(=O)NC(CC(=O)O)c2cccs2)cc(Cl)c1OC` (stereo not given) the value was 18.6%; for `CCOC(=O)N1CCC(NCC2CCN(c3cnn(C)c(=O)c3)C2)CC1` (stereo not given), 26.6%; for `CO[C@H]1CC[C@H]2[C@H]1OCCN2Cc1ccc(F)c(F)c1`, 22.4%.
`CC(NC(=O)NCC(C)(C)C(N)=O)c1nc(-c2ccccc2)cs1` (stereo not given): the INHIBITION came out at 28.6%.
As to `CCOC(=O)N1CCC(n2cc3[nH]cccc-3c2=O)CC1`, the INHIBITION was 9.63%.
`Cn1c(CN2CCCC2)nnc1C1CCCN(C(=O)CN2CCCC2)C1` (stereo not given): the INHIBITION was determined as 21.2%.
The value for `Cc1nnc(Cn2cc(I)cc(C)c2=O)o1` was 22.5%; that for `Cn1nc2c(cc1=O)CN(Cc1nc(N)c3ccccc3n1)CC2` was 57.7%.
Take `Cc1cc(C)n(CC(=O)N2Cc3cnc(C(C)(C)C)nc3C2)n1`: the INHIBITION stood at 51.3%.
With `CN(Cc1noc(C2CC2)n1)C1CCN(CCc2cnn(C)c2)C1` (stereo not given), the INHIBITION is 11.2%.
With `Cc1noc(C)c1C(=O)N1CCCN(C)c2ccc(Cl)cc21`, the INHIBITION was determined as 19.7%.
Consider `O=C(Nc1cnc(N2CCOCC2)nc1)c1ccc(C(F)(F)F)cc1`, for which the INHIBITION is reported as 77.9%.
For the compound `Cc1ccc(OCCN2CCC(c3nc(C)n4c(C)csc34)CC2)cc1`, the INHIBITION was 29.1%.
`CN(C)c1nccnc1C1CCCN(c2cnccn2)C1` (stereo not given): the INHIBITION is recorded as 7.75%.
For `Cc1nc(CCNC(=O)CC2CCN(C(C)C)CC2)sc1Cl`, the INHIBITION is recorded as 60.9%.
The value for `CNC(=O)NC(=O)CCN1CCN(c2ccc(C(=O)OC)cc2)CC1C` (stereo not given) was 23.7%; that for `Cc1ccnn1CCC(=O)N1CCOC(CCc2ccccc2)C1` (stereo not given) was 44.3%; that for `O=C(c1ccoc1)N1CC[C@H]2C[C@@H](c3nnc(C4CC4)o3)O[C@@H]2C1` was 35.8%.
For the compound `O=C(CN1CCCC1Cn1cncn1)NCCC1=CCCCC1` (stereo not given), the INHIBITION was 27.6%.
For the compound `COc1c(C2CCCN2C(=O)c2cnc[nH]2)c(C)nn1C` (stereo not given), the INHIBITION is listed as 29.2%.
`COc1cccc(CN2CCC3(CCN(c4ncc(C)cn4)C3)C2=O)c1` (stereo not given): the INHIBITION is given as 37.9%.
`CCN(CC1CCCO1)C(=O)Nc1cccc(Cl)c1OC` (stereo not given): the INHIBITION was 26.4%.
The value for `CC(C)(C)n1cc(NCc2cscn2)cn1` was 29.4%; that for `CC(=O)NCCCn1ncc2c(C)cccc21` was 35.8%; that for `CCOc1ccc(C#N)cc1NCC(=O)OC` was -38.7%.
Take `Cc1nc2ccccn2c1CN1C[C@@H](CN(C)CCO)[C@@H](CO)C1`: the INHIBITION is 29%.
Regarding `CCCN1CCC2(C1)c1ccccc1S(=O)(=O)N2C` (stereo not given), the INHIBITION is 13.7%.
`CC(C)NC(=O)CC1CC2(CCN(CC3CC3)CC2)Oc2ccccc21` (stereo not given): the INHIBITION is listed as -2.35%.
For `c1ccc2ncc(CC3CCNCC3)cc2c1` the value was -0.232%; for `O=C(NCCN1CCOCC1)c1cnc(Cc2ccc(F)cc2)s1`, 63.7%; for `Cn1ncc2c(=O)[nH]c(CN3CCCC3CCc3ccccc3)nc21` (stereo not given), 19.6%.
Consider `Cc1cnc(C)c(-c2cc(O)c3c(c2)CN(Cc2nccs2)CCO3)n1`, for which the INHIBITION is -16.9%.
Regarding `COc1cccc(OCC2CCCN(c3cc(C(N)=O)ccn3)C2)c1` (stereo not given), the INHIBITION is 40.7%.
In the case of `Cc1n[nH]c(C)c1CCNC(=O)C1CCCN(Cc2ccco2)C1` (stereo not given), the INHIBITION is on record as -4.96%.
The value for `CCc1ccc(CN2CCN(c3ccc(C#N)cc3)C(=O)C2)nc1` was 62.4%; that for `COCCCN(Cc1ccccc1Cl)C1CCS(=O)(=O)C1` (stereo not given) was 33.4%; that for `O=C(C1CC(=O)N(C2CC2)C1)N1CCC(Oc2ccccc2Cl)CC1` (stereo not given) was -6.88%.
In the case of `O=C(NCC1COCc2c(-c3cccnc3)nnn2C1)c1cccs1` (stereo not given), the INHIBITION amounted to 43.2%.
Take `Cc1ncc2c(c1CNC(=O)C1(C)CCCCO1)CCNC2` (stereo not given): the INHIBITION was determined as 36.9%.
For `Cc1ccc(NC(=O)N(CCO)Cc2ccsc2)cc1` the value was -71.5%; for `O=C1[C@H]2CN(c3ncc(F)cn3)C[C@H]2CN1CC1CC1`, 42.6%; for `O=C([C@H]1COC[C@H]2CN(c3ncc(F)cn3)C[C@H]21)N1CCOCC1`, -0.554%.
For the compound `Cc1nn(C)c(C)c1C1CCCN1CC(=O)NC(C1CC1)C1CC1` (stereo not given), the INHIBITION turned out to be 25.7%.
With `CCc1ccc(S(=O)(=O)NCC2CCN(c3cnccn3)CC2)s1`, the INHIBITION was found to be 83%.
In the case of `CCc1nc(NC2CCN(CC(=O)NC3CC3)CC2)c2cnn(C)c2n1`, the INHIBITION is 21.8%.
Turning to `c1cc(-c2cn3nccc3nc2C2CCCCC2)nc(N2CCCC2)n1`, the INHIBITION came out at 82.7%.
Consider `CCCn1nc2c(cc1=O)CN(c1ncnc3sccc13)CC2`, for which the INHIBITION was 96.2%.
For the compound `Cc1cc2n(n1)CC(CNCc1ccc(OCC3CC3)nc1)CN2` (stereo not given), the INHIBITION was found to be 60.7%.
For the compound `Cn1cc(C(=O)NCC2CCN(C(=O)NC3CCCCC3)CC2)cn1`, the INHIBITION came out at -3.7%.
`O=C1CCN(CCCS(=O)(=O)c2ccc(Cl)cc2)CCN1`: the INHIBITION was 20.6%.
With `CCc1nc(C)c(C(=O)NCCNc2cnccn2)s1`, the INHIBITION was 4.88%.
Consider `Cc1c(C(=O)N2CCCSCC2)nnn1-c1ccccc1Cl`, for which the INHIBITION is 26%.
`COCCN1C[C@@H]2CN(Cc3cccc(F)c3)CCC[C@]2(C(=O)O)C1`: the INHIBITION is -1.64%.

The record behind these values is ChEMBL document CHEMBL4513216, “Probing the Open Global Health Chemical Diversity Library for Multistage-Active Starting Points for Next-Generation Antimalarials” (ACS Infect Dis, 2020).
